# Only some compounds are listed: those with a hit (about 6.6% of all), similar ones and a draw of the others.
# HT1080NT lethal: qHTS for induction of synthetic lethality in tumor cells producing 2HG: qHTS for the HT-1080-NT fibrosarcoma cell line | HT-1080-NT fibrosarcoma viability, CellTiter-Glo ATP luminescence, 48 h | Potency, µM (top dose mostly 46.1 µM), most hits filed as cytotoxic | actives 1.6% (n = 360,000);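 further: NT is the 2HG producing partner of a matched IDH1 knockdown line; nearly all actives have a fitted effect of over 55% in size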
#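 HT-1080-NT; 750 cells/well; 5% FBS RPMI; 48 h compound, 37 degrees C; CellTiter-Glo luminescence; curve fitting and curve-class assignment.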
# KB-V1 cytotox: qHTS assay for MDR1-selective chemotherapeutics: Primary screen using the drug-selected MDR subline cells KB-V1; actives 3.4% (n = 400,000); KB-V1 MDR cells viability, CellTiter-Glo, 72 h; Potency, µM (series often up to 46.1 µM), usual class: cytotoxic; further: nearly all actives have a fitted effect of over 60% in size
#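 Following 72 h at 37 degrees C with compound, KB-V1 cell viability was read by CellTiter-Glo luminescence, medium being phenol-red-free DMEM plus 10% FBS; concentration-response parameters came from normalized, curve-fitted qHTS data.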
# HepG2 tox: qHTS for Inhibitors of TGF-b: Cytotox Counterscreen; HepG2 CAGA-GFP viability, ATP luminescence, 18 h; AID 588856, 2011; actives 0.76% (n = 410,000); Potency, µM (series often up to 46.1 µM), hits mostly cytotoxic
#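 HepG2 CAGA-GFP cells (1000/well, DMEM with 1% FBS) received compound, then TGF-beta at 500 pg/mL final, and were incubated 18 hours at 37 degrees C. Viability was read by CellTiter-Glo luminescence. Media-only wells were set as complete cell-killing and DMSO as no toxicity.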
# HT1080 IDH1KD tx: qHTS for induction of synthetic lethality in tumor cells producing 2HG: qHTS for the HT-1080-IDH1KD cell line | HT-1080 IDH1 knockdown viability, ATP luminescence, 48 h | AID 686971, 2013 | actives 2% (n = 360,000) | Potency, µM (series often up to 46.1 µM), actives largely listed as cytotoxic
#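 Knockdown cells (IDH1KD HT-1080) received compounds 2 h after plating at 750 cells/well and were kept 48 h at 37 °C in 5% FBS RPMI. A CellTiter-Glo luminescence read gave % activity for curve fitting.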
# TGFb SMAD3 inh: qHTS for Inhibitors of TGF-b; Potency, µM (doses to about 46.1 µM), actives largely listed as inhibitors; AID 588855, 2011; HepG2 CAGA-GFP TGF-b/SMAD3 reporter, GFP fluorescence, 18 h; TGF-beta stimulated, 500 pg/mL final; actives 1.2% (n = 410,000); further: nearly all actives have a fitted effect of over 65% in size
#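 Inhibition was scored as loss of TGF-beta-induced (500 pg/mL final, 18 hours, 37 degrees C) GFP in HEPG2 cells carrying a CAGA-GFP reporter, in DMEM with 1% FBS. Well GFP was summed per cell; Activity was normalised to unstimulated and stimulated DMSO wells, then concentration-response fitting.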
# KB-3-1 cytotox: qHTS assay for MDR1-selective chemotherapeutics: Primary screen using the parental adenocarcinoma cell KB-3-1; KB-3-1 viability, CellTiter-Glo ATP luminescence, 72 h; Potency, µM (titrated, usually from 46.1 µM), hits mostly cytotoxic; actives 1.4% (n = 400,000); AID 1347075, 2019; further: nearly all actives have a fitted effect of over 60% in size
#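 Viability of parental KB-3-1 cells, measured by CellTiter-Glo luminescence, followed a 72 h incubation at 37 °C with pinned compounds in phenol-red-free DMEM containing 10% FBS.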
# A number is an active result; . = inactive; ? = inconclusive; / = no result given; ! = not active in a repeat; [ ] = remark or other dose. The call rests on the fitted dose curve; in most records, active means well fitted curve in the direction sought with a large enough effect; inconclusive means small, poorly fitted or top-dose-only effect, or another doubt; inactive means no such curve, though single readings can be large; an effect the other way counts as inactive or inconclusive.
SMILES,HT1080NT lethal,KB-V1 cytotox,HepG2 tox,HT1080 IDH1KD tx,TGFb SMAD3 inh,KB-3-1 cytotox
CCc1ccc(C(=O)c2cn(CC(=O)Nc3ccc4c(c3)OCCO4)c3ccc(C)cc3c2=O)cc1,/,?,.,/,.,.
COc1ccc(CNC(=O)c2c(O)c3cccc4c3n(c2=O)CCC4)cc1,.,15µM,.,.,.,.
CCCCN(C)/C=N/c1c(C#N)cnn1-c1ccc(C)cc1,.,5.8µM,.,.,.,?
O=C(/C=C/c1ccc(F)cc1)N1CCN(c2ccccn2)CC1,.,.,.,.,.,.
Cc1ccc2c(c1)[nH]c1c(N3CCN(Cc4ccccc4)CC3)ncnc12,?,?,.,?,11.2µM,?
CCc1cccc(-n2c(=O)c3cccnc3n2CC(=O)Nc2ccc(F)c(C)c2)c1,/,/,.,/,?,/
CC(C)CC(N)c1csc(Nc2ccc(C(F)(F)F)cn2)n1 (centres undefined),18.4µM,16.4µM,17.8µM,?,?,?
C[C@@H]1CN([C@H](C)CO)C(=O)CCCn2cc(nn2)CO[C@H]1CN(C)C(=O)c1ccc2ccn(C)c2c1,.,.,.,.,.,.
COc1ccc(NC(=O)c2cc3ccccc3cc2OC)cc1,16µM,.,.,16µM,.,?
Cc1cc[n+](C2=C([O-])c3ccccc3C(=O)/C2=N\S(=O)(=O)c2cccs2)cc1C,.,.,.,.,.,.
COc1ccc(-c2coc3c(C(=O)Nc4cccnc4)cccc23)c(C)c1,?,?,.,?,.,?
O=C(Nc1cccn(Cc2ccccc2)c1=O)NC1CCCCC1,.,4.11µM,.,.,.,.
COc1ccc(C(=O)c2cc(C(C)=O)c(Nc3ccccc3)s2)cc1,?,16µM,.,?,.,?
COc1ccc(N2CCN(Cc3nc(N)nc(Nc4ccc(C)c(Cl)c4)n3)CC2)cc1,?,5.2µM,.,?,.,.
FC(F)Oc1ccc(-n2cc(-c3ccccc3)[n+]3c2CCCCC3)cc1,.,.,.,.,.,23µM
Cc1ccc(NC(=O)COc2ccccc2)c(NC(=O)c2ccccc2C)c1,.,5.8µM,.,.,.,.
CCc1ccc(CNC(=O)C2Cc3cc(S(=O)(=O)N4CCCCCC4)ccc3N2C(C)=O)cc1 (centres undefined),/,.,.,/,.,.
CC(C)OCCCNc1ncnc2c1cnn2-c1ccccc1,.,15µM,.,.,.,.
CCn1nccc1C(=O)Nc1ccccc1OC,.,.,.,.,.,.
COc1cccc(C(c2sc3nc(-c4ccco4)nn3c2O)N2CCOCC2)c1 (centres undefined),/,?,.,/,.,.
O=C(c1cccs1)N(Cc1cccc(Cl)c1)C1CCS(=O)(=O)C1 (centres undefined),.,14.6µM,.,.,.,.
O=S(=O)(c1ccccc1)N(Cc1nc(-c2ccccc2)no1)C1CCCCC1,.,10µM,.,.[9.24 µM],.,26µM
COc1cc2c[n+](C)c3c4ccccc4ccc3c2cc1OC,?,?,.,16.4µM,.,9.2µM
O=C(CCS(=O)(=O)Cc1ccccc1)Nc1nc2c(s1)CCCC2,?,?,.,8.91µM,?,?
CCCCN(C)S(=O)(=O)c1cc(-c2nnc3c4ccccc4c(C)nn23)ccc1C,/,.,.,/,.,.
CCO[C@H]1OC(C(=O)NCc2nc3ccccc3[nH]2)=C[C@@H](C2CC2)[C@@H]1CCCO,?,.,.,2.1µM,.,.
CC1(C(=O)NCc2ccco2)Cc2c(-c3cccc(C(N)=O)c3)ccnc2O1 (centres undefined),?,.,.,?,.,10µM
O=C(NCc1ccccc1)C1CCN(C(=O)c2cnn(-c3ccccc3)c2-n2cccc2)CC1,/,/,.,/,/,/
